Among the data in PubChem BioAssay AID504915 (The Scripps Research Institute Molecular Screening Center, 2011) are activation values, retold here.

This is one part of the list. Unmarked numbers belong to inactive results. The source made the active and inactive calls. No stated cut-off is given here; in the data, active means activation above about 17%; inactive means the rest.

In this assay the target is 5-hydroxytryptamine receptor 5A (Homo sapiens) (UniProt P47898). Nature of the assay: HTR5A agonists, retest of hits, confirmation, cell-based, luminescence (AID 504915).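 Further: 0% = cells with vehicle only and 100% = full reference agonist response.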 To be noted: HTR5A agonist cell assay, at 9.3 µM, active compounds read high.
Sequence of 5-hydroxytryptamine receptor 5A (Homo sapiens) (P47898 whole entry, looked up): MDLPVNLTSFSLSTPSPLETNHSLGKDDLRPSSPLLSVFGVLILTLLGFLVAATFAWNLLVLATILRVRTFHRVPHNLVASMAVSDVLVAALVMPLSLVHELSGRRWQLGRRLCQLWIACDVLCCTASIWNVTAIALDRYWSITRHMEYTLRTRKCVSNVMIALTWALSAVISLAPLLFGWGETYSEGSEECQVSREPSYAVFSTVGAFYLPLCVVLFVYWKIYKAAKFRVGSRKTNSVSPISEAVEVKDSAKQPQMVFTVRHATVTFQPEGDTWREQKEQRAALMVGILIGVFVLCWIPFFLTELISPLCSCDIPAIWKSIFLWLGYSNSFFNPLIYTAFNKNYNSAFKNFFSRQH

On to `CC1CCN(S(=O)(=O)c2nnc(NC(=O)COc3ccccc3F)s2)CC1`, for which the activation was -0.56%.

As for `c1cc(-c2nn[nH]n2)ccc1CN1CCCCC1`, the activation was -1.04%.

With `COc1ccc(/C=C(\C#N)c2c[nH]c3ccccc23)cc1`, the activation was 0.48%.

For `COc1ccc(C(=O)O/N=C(\N)Cc2ccc(Cl)cc2Cl)cc1OC`, the activation was 10.9%.

For `Cc1oc2c(F)c(F)c(F)c(F)c2c1S(=O)(=O)Nc1cccc(C(F)(F)F)c1`, the activation is -4.5%.

`CC(=O)COc1ccc2c(-c3ccccc3)cc(=O)oc2c1`: the activation is 4.18%.

For `CCCOc1ccc(C(=O)C(CCC(CNCC)C(=O)c2ccc(OCCC)cc2)CNCC)cc1` (stereo not given), the activation was -4.56%.

Turning to `O=C(CNCc1ccco1)Nc1cc(S(=O)(=O)N2CCOCC2)ccc1N1CCCC1`, the activation is -0.44%.

In the case of `Cc1ccc(CCC(=O)Nc2ncc(Cc3cc(Cl)ccc3Cl)s2)o1`, the activation was 29.1% (active).

On to `CCOc1ccc(NC(=O)Nc2cc(C)on2)cc1`, for which the activation is -2.78%.

As to `CCn1nc(C(=O)OCC(=O)N2c3ccccc3CC2C)c2ccccc2c1=O` (stereo not given), the activation is -1.95%.

`O=C(OC12CC3CC(CC(C3)C1)C2)c1ccc(NCc2cc(O)ccc2O)cc1`: the activation was 7.13%.

For the compound `C/C(=N\NC(=O)CNc1cccc2ccccc12)c1ccc(Br)s1`, the activation was 1.77%.

Take `CCN(CC(=O)Nc1cccc(S(=O)(=O)N2CCCCC2)c1)Cc1ccccc1`: the activation is 1.96%.

As to `COc1ccc(-c2ocnc2C(=O)Nc2ccc3c(c2)CCC3)cc1`, the activation is -0.96%.

For `O=C(CC1Nc2ccccc2NC1=O)Nc1ccccc1` (stereo not given), the activation is 3.07%.

For `O=C(CC(O)(C(F)(F)F)C(F)(F)F)Nc1ccc(Cl)c(Cl)c1`, the activation is -1.59%.

With `CC(C)CC(=O)N/C(N)=N/c1nc2ccccc2s1`, the activation is -0.51%.

In the case of `CC(=O)N1CCN(c2ccccc2NC(=S)NC(=O)c2cc3ccccc3o2)CC1`, the activation is 4.36%.

`CCOC(=O)c1cnc2sccn2c1=O`: the activation was 5.5%.

In the case of `Cc1ccc(CN2CCN(Cc3ccc(OCCO)cc3)CC2CCO)o1` (stereo not given), the activation is 2.89%.

With `COc1cccc(/C=N/NC(=O)c2[nH]nc3c2CCc2ccccc2-3)c1O`, the activation was -2.75%.

With `CC1(C)C2CCC1(CS(=O)(=O)NCCc1c[nH]c3ccccc13)C(=O)C2` (stereo not given), the activation was 35.4% (active).

For `Cc1ccccc1CN1CCN(CC(=O)NCc2ccccn2)C1=O`, the activation is 3.7%.

As for `O=C(c1cccnc1)N(c1cc2sc(=O)oc2c2ccccc12)S(=O)(=O)c1ccccc1`, the activation was 2.35%.
